# Data: the supplement of paper PMC7695840
# Tested on: Staphylococcus aureus MW2 delta-mecA (mecA-)
# Assay: normalized GFP fluorescence (growth of mecA- strain) (fraction of control range); higher = more growth of mecA- strain
# Settings: compound concentration: 150 uM; cefoxitin: subinhibitory; fluorescent label: GFP
# Outline: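 Pre-induced S. aureus MW2 cells with the gene (DsRed) and without it (GFP) were mixed 1:1 in LB holding a subinhibitory antibiotic dose set daily and grown on 150 μM compound (1.5% DMSO) in 1536-well plates, single replicate, for 20 h at 37 °C. DsRed (540/590) and GFP (485/520) readings were scaled per plate between single-strain control medians. Plates with high untreated ratios and rows with DsRed/GFP >10 were excluded.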
row,Compound,normalized GFP fluorescence
1,OCC(S)CS (stereo not given),0.185
2,CCCN(CCC)C(=O)C(CCC(=O)O)NC(=O)c1ccccc1 (stereo not given),0.792
3,CN(C)CCOc1ccc(/C(=C(/CCCl)c2ccccc2)c2ccccc2)cc1,0.000588
4,Cc1c(C(=O)NN2CCCCC2)nn(-c2ccc(Cl)cc2Cl)c1-c1ccc(Cl)cc1,0.177
5,CNCCc1ccccn1,0.393
6,O=C(NCC(O)CO)c1c(I)c(C(=O)NCC(O)CO)c(I)c(N(CCO)C(=O)CO)c1I (stereo not given),0.368
7,C[C@@H](c1ncncc1F)[C@](O)(Cn1cncn1)c1ccc(F)cc1F,0.309
8,CC(C)(C)NCC(O)COc1cccc2c1CCC(=O)N2 (stereo not given),0.243
9,CC(=O)c1ccc2c(c1)N(CCCN(C)C)c1ccccc1S2,0.165
10,NS(=O)(=O)c1cc2c(cc1Cl)NC(C(Cl)Cl)NS2(=O)=O (stereo not given),0.381
11,N=C(N)N,0.207
12,OC[C@H]1O[C@@H](O[C@@H]2[C@@H](CO)O[C@](O)(CO)[C@H]2O)[C@H](O)[C@@H](O)[C@H]1O,0.29
13,NNc1nncc2ccccc12,0.383
14,CC(C)c1nc(N(C)S(C)(=O)=O)nc(-c2ccc(F)cc2)c1/C=C/[C@@H](O)C[C@@H](O)CC(=O)O,0.207
15,CN1CCC(OC(c2ccccc2)c2ccccc2)CC1,0.0847
16,NC[C@H]1O[C@H](O[C@H]2[C@H](O[C@@H]3O[C@H](CO)[C@@H](O)[C@H]3O)[C@@H](O)[C@H](N)C[C@@H]2N)[C@H](N)[C@@H](O)[C@@H]1O,0.457
17,O=C(NCCN1CCOCC1)c1ccc(Cl)cc1 [Moclobemide],0.558
18,O=C(NCCO[N+](=O)[O-])c1cccnc1 [Nicorandil (Ikorel)],0.624
19,CN(c1nccc(=O)[nH]1)C1CCN(c2nc3ccccc3n2Cc2ccc(F)cc2)CC1 [Mizolastine (Mizollen)],0.387
20,O=C(Oc1ccccc1C(=O)O)c1ccccc1O,0.297

row,Compound,normalized GFP fluorescence
1,CNCC[C@H](Oc1cccc2ccccc12)c1cccs1,-0.0294
2,CC1(C)O[C@@H]2[C@@H](CO[C@@]3(COS(N)(=O)=O)OC(C)(C)O[C@@H]23)O1,0.798
3,CC1=C(C(=O)O)N2C(=O)[C@@H](NC(=O)[C@H](N)c3ccc(O)cc3)[C@H]2SC1,0.0167
4,CC(=O)OCC(=O)[C@@]12N=C(C)O[C@@H]1C[C@H]1[C@@H]3CCC4=CC(=O)C=C[C@]4(C)[C@H]3[C@@H](O)C[C@@]12C,0.231
5,CCN[C@@H]1C[C@H](N)[C@@H](O[C@H]2OC(CN)=CC[C@H]2N)[C@H](O)[C@H]1O[C@H]1OC[C@](C)(O)[C@H](NC)[C@H]1O,0.695
6,CCOc1ccc(NC(C)=O)cc1,0.419
7,CN(C)CCC=C1c2ccccc2C=Cc2ccccc21,0.0981
8,CCCc1cc(=O)[nH]c(=S)[nH]1,0.668
9,CCCNS(=O)(=O)Nc1ncnc(OCCOc2ncc(Br)cn2)c1-c1ccc(Br)cc1 [Macitentan],0.0399
10,CC(=O)NS(=O)(=O)c1ccc(N)cc1,0.792
11,O=C1CN(/N=C/c2ccc([N+](=O)[O-])o2)C(=O)N1,0.0054
12,c1ccc2c(CC3=NCCN3)cccc2c1,0.526
13,O=C(O)c1cccc(-c2noc(-c3ccccc3F)n2)c1 [PTC124 (Ataluren)],0.0948
14,CCCC(=O)OCOC(=O)C1=C(C)NC(C)=C(C(=O)OC)C1c1cccc(Cl)c1Cl (stereo not given) [Cleviprex (Clevidipine)],0.13
15,CN(C)CCCN1c2ccccc2CCc2ccccc21,0.0133
16,CC(C)(CO)[C@@H](O)C(=O)NCCCO,0.406
17,COc1ccc(CC2c3cc(OC)c(OC)cc3CC[N+]2(C)CCC(=O)OCCCCCOC(=O)CC[N+]2(C)CCc3cc(OC)c(OC)cc3C2Cc2ccc(OC)c(OC)c2)cc1OC (stereo not given),0.325
18,CC(C)OC(=O)C(C)(C)Oc1ccc(C(=O)c2ccc(Cl)cc2)cc1,0.203
19,CCCCN1CCCCC1C(=O)Nc1c(C)cccc1C (stereo not given),0.62
20,Cc1ccc(C(=O)c2ccc(CC(=O)O)n2C)cc1,0.421
